In the antibiotic and cytotoxicity screens of Wong et al. (2023):
About 3,300 (8.5%) of roughly 39,000 compounds were called active. The entries come from a sample that favours actives as a whole.

These molecules were tested on HepG2 (assay: cytotoxicity call (relative viability < 0.9)). Conditions: 10 µM.

Row | Structure (SMILES) | cytotoxicity call
1 | C[C@@H]1CN([C@@H](C)CO)C(=O)c2cc(NC(=O)Nc3ccccc3)ccc2O[C@H]1CN(C)CC1CCCCC1 | inactive
2 | C[C@H](CO)N1C[C@H](C)[C@H](CN(C)S(=O)(=O)c2cn(C)cn2)Oc2cc(C#Cc3ccccc3)ccc2S1(=O)=O | inactive
3 | CCC(C)C1OC2(C=CC1C)CC1CC(CC=C(C)C(OC3CC(OC)C(OC4CC(OC)C(NC(C)=O)C(C)O4)C(C)O3)C(C)C=CC=C3COC4C(O)C(C)=CC(C(=O)O1)C34O)O2 (centres undefined) | inactive
4 | NCC[C@H]1CC[C@H](NC(=O)C2CCCCC2)[C@@H](CO)O1 | inactive
5 | COc1ccc([Si](C)(C)[C@H]2[C@H](CCn3cc([C@H](O)c4ccccc4)nn3)O[C@@]3(C(=O)N(C)c4c(Br)cc(C)cc43)[C@@H]2C)cc1 | active
6 | C=C(C)[C@@H]1CC[C@]2(COC(C)=O)CC[C@]3(C)[C@H](CC[C@@H]4[C@@]5(C)CC[C@H](OC(C)=O)C(C)(C)[C@@H]5CC[C@]43C)[C@@H]12 | inactive
7 | CO[C@H]1C[C@@H](C[C@@H](C)[C@H]2CC(=O)[C@H](C)/C=C(\C)[C@@H](O)[C@H](OC)C(=O)[C@H](C)C[C@H](C)/C=C/C=C\C=C(C)[C@H](OC)C[C@@H]3CC[C@@H](C)[C@@](O)(O3)C(=O)C(=O)N3CCCC[C@H]3C(=O)O2)CC[C@H]1OC(=O)C(C)(CO)CO | active
8 | CN(C)C(=O)C[C@@H]1C=C[C@H](NC(=O)C2CCOCC2)[C@@H](CO)O1 | inactive
9 | O=C1CC[C@@H](C(=O)O)N1 | inactive
10 | Cc1ccc(S(=O)(=O)NCC[C@H]2CC[C@H](NS(=O)(=O)c3ccccc3Cl)[C@H](CO)O2)cc1 | inactive
11 | CNC(=O)CN1CCO[C@H]2CN(C(=O)C(C)C)C[C@@H]21 | inactive
12 | C[C@H](CO)N1C[C@H](C)[C@H](CN(C)C(=O)Nc2ccc3c(c2)OCO3)OCCCC[C@H](C)Oc2ccc(NS(=O)(=O)c3ccc(F)cc3)cc2C1=O | inactive
13 | O=C1C=C(O)C(=O)c2ccccc21 | inactive
14 | CC(C)NC(=O)NCC[C@H]1CC[C@H](NC(=O)CN(C)C)[C@H](CO)O1 | inactive
15 | CN1CCN(C(=O)C[C@H]2C=C[C@H](NS(=O)(=O)c3cccc(F)c3)[C@@H](CO)O2)CC1 | inactive
16 | C[C@H]1CN([C@@H](C)CO)C(=O)c2cccc(NC(=O)c3ccc(-c4nccs4)cc3)c2O[C@@H]1CN(C)CC1CCCCC1 | inactive
17 | COC1CC(OC2C(C)OC(OC3C(C)=CCC4CC(CC5(C=CC(C)C(C6CCCCC6)O5)O4)OC(=O)C4C=C(C)C(O)C5OCC(=CC=CC3C)C45O)CC2OC)OC(C)C1O (centres undefined) | inactive

Row | Structure (SMILES) | cytotoxicity call
18 | C[C@@H]1CN([C@H](C)CO)C(=O)c2cc(NC(=O)C3CCCCC3)ccc2O[C@@H]1CN(C)Cc1ccc(-c2ccccc2)cc1 | active
19 | NC(=O)C1CCOCC1 | inactive
20 | COc1ccc(S(=O)(=O)Nc2ccc3c(c2)C(=O)N([C@@H](C)CO)C[C@@H](C)[C@H](CN(C)C(=O)Nc2c(C)noc2C)OCCCC[C@@H](C)O3)cc1 | inactive
21 | C[C@@H]1O[C@H](O[C@H]2[C@H](OC(=O)[C@]34CCC(C)(C)C[C@@H]3C3=CC[C@@H]5[C@@]6(C)CC[C@H](O[C@@H]7O[C@@H](C)[C@H](O[C@@H]8OC[C@@H](O)[C@H](O)[C@H]8O)[C@@H](O)[C@H]7O)C(C)(C)[C@@H]6CC[C@@]5(C)[C@]3(C)C[C@@H]4O)OC[C@H](O)[C@H]2O)[C@H](O)[C@H](O)[C@H]1O[C@@H]1O[C@H](CO)[C@@H](O)[C@H](O)[C@H]1O | inactive
22 | C[C@@H]1CN([C@@H](C)CO)C(=O)c2cc(NS(=O)(=O)c3cn(C)cn3)ccc2O[C@@H]1CN(C)Cc1ccc(C(=O)Nc2ccccc2N)cc1 | inactive
23 | COc1ccc(NC(=O)N(C)C[C@@H]2Oc3ccc(NC(=O)CCCN(C)C)cc3C(=O)N([C@H](C)CO)C[C@@H]2C)cc1 | inactive
24 | COC(=O)CC[C@H]1CCCNC1 | inactive
25 | C[C@H](CO)N1C[C@H](C)[C@H](CN(C)Cc2ccncc2)Oc2ccc(NC(=O)CCCN(C)C)cc2C1=O | inactive
26 | C[C@@H]1O[C@@H](O[C@H]2[C@H](O[C@H]3[C@H](O)[C@@H](O[C@@H]4O[C@H](CO)[C@@H](O)[C@H](O)[C@H]4O)[C@H](O[C@H]4CC[C@]5(C)[C@H]6CC[C@]78OC[C@@]9(CCC(C)(C)C[C@@H]97)[C@H](O)C[C@@]8(C)[C@]6(C)CC[C@H]5C4(C)C)O[C@@H]3C(=O)O)O[C@H](CO)[C@H](O)[C@@H]2O)[C@H](O)[C@H](O)[C@H]1O | active
27 | C[C@@H]1CN([C@H](C)CO)C(=O)c2c(c3ccccc3n2C)-c2ccccc2CO[C@@H]1CN(C)S(=O)(=O)c1ccc(C(F)(F)F)cc1 | inactive
28 | COC(=O)[C@@]12OC[C@]34[C@H]([C@@H](O)[C@@H]1O)[C@@]1(C)CC(=O)C(=O)[C@H](C)[C@@H]1C[C@H]3OC(=O)[C@H](OC(=O)/C=C(\C)C(C)C)[C@@H]24 | active
29 | O=c1[nH]c2cc(C(F)(F)F)c(N3CCOCC3)cc2n(CP(=O)(O)O)c1=O | inactive
30 | COc1ccc(NC(=O)N(C)C[C@@H]2OCCCC[C@@H](C)Oc3ccc(NC(=O)Cc4ccccc4)cc3C(=O)N([C@H](C)CO)C[C@@H]2C)cc1 | inactive
31 | CN(C)CC(=O)N1CC2(C1)[C@H](c1ccccc1)[C@H](CO)N2S(C)(=O)=O | inactive
32 | C[C@@H]1CN([C@H](C)CO)C(=O)Cc2cc(NS(=O)(=O)c3ccc(F)cc3)ccc2O[C@H]1CN(C)Cc1ccc(Cl)c(Cl)c1 | active
33 | Cc1cc(C(=O)Nc2cccc3c2O[C@H](CN(C)S(=O)(=O)c2ccc(Cl)cc2)[C@@H](C)CN([C@@H](C)CO)C3=O)n(C)n1 | inactive
34 | C[C@H](CO)N1C[C@H](C)[C@@H](CN(C)S(=O)(=O)c2ccccc2)Oc2ccc(NC(=O)Nc3cccc4ccccc34)cc2C1=O | inactive
